Test results taken from PubChem BioAssay AID1159580 (chemical genetic matrix, 2015).
In all, about 5,500 compounds went through this assay and about 2,000 (36%) were called active. About 18% were inconclusive and are not listed. Some of the results follow. A number with no mark means an inactive call. Rule as the data show it: active = normalized growth mostly below about 0.91 (no sharp cut-off); inconclusive = no clear call, values can overlap the other calls; inactive = mostly above about 0.92.

Assay: chemical genetic growth profiling, strain panel (AID 1159580);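 also: tested at 20 µM; growth read once vehicle control cultures reached saturation at 30 °C; 1 = growth at the plate median or of vehicle wells; lower values mean less growth of the strain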
Settings: growth OD
[1] = S. cerevisiae deletion strains, locus YAL040C, strain CLN3, hits give low values
[2] = S. cerevisiae deletion strains, locus YCL061C, strain MRC1 (second series), hits give low values
[3] = S. cerevisiae deletion strains, locus YDR150W, strain NUM1, hits give low values
[4] = S. cerevisiae deletion strains, locus YDR363W, strain ESC2, hits give low values
[5] = S. cerevisiae deletion strains, locus YER002W, strain NOP16, hits give low values
[6] = S. cerevisiae deletion strains, locus YGR229C, strain SMI1, hits give low values
[7] = S. cerevisiae deletion strains, locus YMR307W, strain GAS1, hits give low values
[8] = S. cerevisiae deletion strains, locus YNL175C, strain NOP13, hits give low values
[9] = S. cerevisiae deletion strains, locus YNL197C, strain WHI3, hits give low values
[10] = S. cerevisiae deletion strains, locus YNL224C, strain SQS1, hits give low values
[11] = S. cerevisiae deletion strains, locus YOR083W, strain WHI5 (second series), hits give low values
[12] = S. cerevisiae deletion strains, locus YPL055C, strain LGE1, hits give low values
[13] = S. cerevisiae deletion strains, locus YAL013W, strain DEP1, hits give low values
[14] = S. cerevisiae deletion strains, locus YBR229C, strain ROT2, hits give low values
[15] = S. cerevisiae deletion strains, locus YDL101C, strain DUN1, hits give low values
[16] = S. cerevisiae deletion strains, locus YEL061C, strain CIN8, hits give low values
[17] = S. cerevisiae deletion strains, locus YGR078C, strain PAC10, hits give low values
[18] = S. cerevisiae deletion strains, locus YHR030C, strain SLT2, hits give low values
[19] = S. cerevisiae deletion strains, locus YHR087W, strain rtc3, hits give low values
[20] = S. cerevisiae deletion strains, locus YJL187C, strain SWE1, hits give low values
[21] = S. cerevisiae deletion strains, locus YJR043C, strain POL32, hits give low values
[22] = S. cerevisiae deletion strains, locus YJR075W, strain HOC1, hits give low values
[23] = S. cerevisiae deletion strains, locus YLR039C, strain RIC1, hits give low values
[24] = S. cerevisiae deletion strains, locus YLR058C, strain SHM2 (second series), hits give low values
[25] = S. cerevisiae deletion strains, locus YLR085C, strain ARP6, hits give low values
[26] = S. cerevisiae deletion strains, locus YLR262C, strain YPT6, hits give low values
[27] = S. cerevisiae deletion strains, locus YML094W, strain GIM5, hits give low values
[28] = S. cerevisiae deletion strains, locus YMR219W, strain ESC1, hits give low values
[29] = S. cerevisiae deletion strains, locus YMR263W, strain SAP30, hits give low values
[30] = S. cerevisiae deletion strains, locus YNL153C, strain GIM3, hits give low values
[31] = S. cerevisiae deletion strains, locus YNL298W, strain CLA4 (second series), hits give low values
[32] = S. cerevisiae deletion strains, locus YNL322C, strain KRE1, hits give low values
[33] = S. cerevisiae deletion strains, locus YNR030W, strain Alg12, hits give low values
[34] = S. cerevisiae deletion strains, locus YOL006C, strain TOP1, hits give low values
[35] = S. cerevisiae deletion strains, locus YPL241C, strain CIN2, hits give low values
[36] = S. cerevisiae deletion strains, locus YPR135W, strain CTF4, hits give low values

Cc1ccc(C(=O)O[C@H](C(=O)O)[C@H](OC(=O)c2ccc(C)cc2)C(=O)O)cc1
normalized growth [1]: 1.01
normalized growth [2]: 1
normalized growth [3]: 1.01
normalized growth [4]: 1.03
normalized growth [5]: 1.01
normalized growth [6]: 1.01
normalized growth [7]: 0.99
normalized growth [8]: 1
normalized growth [9]: 1
normalized growth [10]: 1
normalized growth [11]: 0.997
normalized growth [12]: 0.999

Cc1ccc(C(=O)c2ccccc2[N+](=O)[O-])cc1
normalized growth [13]: 0.989
normalized growth [14]: 0.99
normalized growth [15]: 0.983
normalized growth [3]: 0.957
normalized growth [16]: 0.979
normalized growth [17]: 0.982
normalized growth [18]: 0.797
normalized growth [19]: 0.964
normalized growth [20]: 0.987
normalized growth [21]: 0.99
normalized growth [22]: 0.943
normalized growth [23]: 0.913
normalized growth [24]: 0.995
normalized growth [25]: 0.9
normalized growth [26]: 0.948
normalized growth [27]: 0.96
normalized growth [28]: 0.98
normalized growth [29]: 0.98
normalized growth [7]: 0.622 (active)
normalized growth (S. cerevisiae deletion strains, locus YNL128W, strain TEP1, hits give low values): 1.01
normalized growth [30]: 0.954
normalized growth [31]: 0.934
normalized growth [32]: 0.997
normalized growth [33]: 0.939
normalized growth [34]: 0.779
normalized growth [12]: 0.946
normalized growth [35]: 0.828 (active)
normalized growth [36]: 0.8
normalized growth (S. cerevisiae strains, strain wild type, hits give low values): 1

O=C(c1cc(O)c(O)c([N+](=O)[O-])c1)c1ccccc1F
normalized growth [1]: 0.964
normalized growth [2]: 0.953
normalized growth [4]: 0.98
normalized growth [5]: 0.978
normalized growth [17]: 0.977
normalized growth [6]: 0.886
normalized growth [7]: 0.966
normalized growth [8]: 0.985
normalized growth [9]: 0.97
normalized growth [10]: 0.969
normalized growth [11]: 0.996
normalized growth [35]: 0.99

O=C(NNC(=O)c1ccccc1[N+](=O)[O-])c1ccc(Cl)cc1
normalized growth [13]: 1.02
normalized growth [14]: 1.03
normalized growth (S. cerevisiae deletion strains, locus YCL061C, strain MRC1, hits give low values): 1.02
normalized growth [15]: 0.981
normalized growth [3]: 0.904
normalized growth [16]: 1.01
normalized growth [17]: 0.995
normalized growth [18]: 1.14
normalized growth [19]: 0.994
normalized growth [20]: 1
normalized growth [21]: 0.869 (active)
normalized growth [22]: 0.991
normalized growth (S. cerevisiae deletion strains, locus YKL190W, strain CNB1, hits give low values): 1.01
normalized growth [23]: 1.03
normalized growth [24]: 1.01
normalized growth [25]: 1.05
normalized growth [26]: 1.01
normalized growth [27]: 1.02
normalized growth [28]: 1.02
normalized growth [29]: 0.91
normalized growth [30]: 0.993
normalized growth [31]: 1.04
normalized growth [32]: 1.01
normalized growth [33]: 1.03
normalized growth [34]: 1.13
normalized growth [12]: 0.9
normalized growth [35]: 1.03
normalized growth [36]: 1.16

CCOC(=O)CSc1nnc(-c2cc(C(C)(C)C)nn2Cc2cccc(C)c2)n1C1CCCCC1
normalized growth [13]: 1.03
normalized growth [14]: 0.989
normalized growth [15]: 1.01
normalized growth [3]: 1
normalized growth [16]: 0.997
normalized growth [17]: 1.01
normalized growth [6]: 0.993
normalized growth [18]: 0.92
normalized growth [19]: 0.986
normalized growth [20]: 0.994
normalized growth [21]: 0.994
normalized growth [22]: 0.98
normalized growth [23]: 0.909
normalized growth [24]: 0.99
normalized growth [25]: 0.975
normalized growth [26]: 0.901
normalized growth [27]: 1.02
normalized growth [28]: 0.998
normalized growth [29]: 1
normalized growth [30]: 1.02
normalized growth [31]: 1
normalized growth [32]: 0.994
normalized growth [33]: 0.987
normalized growth [12]: 1.03
normalized growth [35]: 0.968
normalized growth [36]: 1.01
